# Measurements as given in PubChem BioAssay (NCI).
# This is part of a sample that, as a whole, favours compounds with a hit. Of some 83,000 tested, about 20% had one in any assay.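 Percent growth is the endpoint: 0 to 100 indicates growth inhibition (40 means 60% inhibition), 0 means no net growth, and negative values indicate cell death.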 A number with no mark means an inactive call. Calls of active or inactive are those of the source. Rule for the calls: active = growth percent below 10; inactive = the rest.
# Test system: UACC-257 melanoma
# Assay: NCI-60 one-dose screen, 48 h (100 = growth as untreated, 0 = no growth, -100 = all killed)
# Details: 10 µM unless noted
row,Structure (SMILES),growth
1,Cc1nnc(-c2ccc3c(c2)nc(/C=C/c2ccccc2)n3C2CCCCC2)o1,77.4%
2,O=S(=O)(NCCNc1nccc(-c2c(-c3ccc(F)c(O)c3)nc3sccn23)n1)c1ccc(F)cc1,32.1%
3,CCN(CC)CCCN1C(=O)c2c(c(C)c3c(oc4ccc(O)cc43)c2C)C1=O,102%
4,CCCCCCCCCCCCCCCCCC1=NC(C)(C)CN1CC(C)O (stereo not given),103%
5,C#CC#CC#CC#CC#CC#CC#CC#CCC1OC[C@H](COC(=O)O[C@@H](C(=O)O[C@H]2C[C@@]3(O)[C@@H](OC(=O)c4ccccc4)[C@@H]4[C@]5(OC(C)=O)CO[C@@H]5C[C@H](O)[C@@]4(C)C(=O)[C@H](OC(C)=O)C(=C2C)C3(C)C)[C@@H](NC(=O)c2ccccc2)c2ccccc2)O1 (stereo not given in full),64.9%
6,Cc1ccc(Cl)cc1NC(=O)c1sc2nc3c(cc2c1N)C(=O)CCC3,44.9%
7,CC(=O)Oc1ccc(OC(C)=O)c2ccccc12,78.1%
8,O=C(NNC(=O)c1nc2cc(F)ccc2n2cccc12)c1cnccn1,53.6%
9,C[C@H](C(=O)N(CCc1ccc(Cl)c(Cl)c1)Cc1cncs1)[C@@H]1CC[C@H](C[C@H](C)n2cc(CN3CCC(c4ccc(Cl)cc4)CC3)nn2)O1,102%
10,O=C(CC(=O)Nc1cccc(C(=O)O)c1)Nc1cccc(C(=O)O)c1,97.7%
11,C=C1CC[C@@H]2C(C)(C)[C@@H](O)CC[C@@]2(C)[C@@H]1COc1ccc2ccc(=O)oc2c1,77.3%
12,CCS/C(Nc1ccccc1)=C(\C#N)C(=O)Nc1ccc(OC)cc1,58.4%
13,Nc1nc(NC(=O)Nc2ccc(C(=O)O)cc2)nn1-c1ccc(S(N)(=O)=O)cc1,89.9%
14,N#Cc1c(-c2ccccc2)nc(SCc2nnc(-c3ccc(Cl)cc3)o2)[nH]c1=O,94.7%
15,CCN(CC)c1ccc(/C=N/NC(=O)Cc2ccc(Nc3ccnc(C(F)(F)F)c3)cc2)c(O)c1,37.4%
16,CC[C@]12C=CCN3CC[C@@]4(c5ccc(OC)cc5N(C)[C@H]4[C@@](O)(C(=O)OC)[C@@H]1OC(=O)CCC[P+](c1ccccc1)(c1ccccc1)c1ccccc1)[C@@H]32,-27.3% (active)
17,Oc1c(CN2CCC(N3CCCCC3)CC2)cc(Cc2cc(CN3CCC(N4CCCCC4)CC3)c(O)c3ncccc23)c2cccnc12,57.2%
18,Nc1c(C(=O)Nc2cccc(Cl)c2)sc2nc3c(cc12)CCCC3,79.1%
19,C=C(c1ccc(OC)c(/C=C/C(=O)c2ccc3c(c2)OCO3)c1)c1cc(OC)c(OC)c(OC)c1,58.7%
20,CCCCCN(CCCCC)CC(O)c1cc(C)c2ccc3cc(C(C)C)ccc3c2c1 (stereo not given),105%
21,O=C1/C=C/[C@@H](O)[C@@H]2C[C@@H](O)C[C@H]2/C=C/CCC[C@H](CCO)O1,27%
22,CC(=O)/C(=C/c1ccc([N+](=O)[O-])cc1)C(=O)c1ccccc1,76.3%
23,CC1(C)CC[C@]23CC[C@]4(C)[C@H](CC[C@@H]5[C@@]6(C)C/C(=C/c7ccncc7)C(=O)C(C)(C)[C@@H]6CC[C@]54C)[C@H]2[C@H]1OC3,85.5%
24,CCCCCCCC/C=C\CCCCCCCCOc1ccc(CC(=O)NCC[N+]2(C)CCOCC2)cc1,96.9%
25,O=C(NNc1cnccn1)c1nc2cc(F)ccc2n2cccc12,-9.5% (active)
26,O=C(C1=Cc2cc3ccccc3n2Cc2cnnn21)c1ccc(O)cc1,84%

# Test system: M14 melanoma
# Assay: as above
# Details: 10 µM unless noted
row,Structure (SMILES),growth
1,CCOC(=O)CC1CSC(Nc2ccccc2)=N1 (stereo not given),103%
2,O=S(=O)(Nc1cc(Sc2cccc3cccnc23)c(O)c2ccccc12)c1ccccc1,-16.5% (active)
3,COc1ccc(C(=O)c2cc3c(N)c(C(=O)Nc4ccccc4)sc3nc2C)cc1,13.1%
4,N=c1c(S(=O)(=O)c2ccccc2)cc2c(=O)n3ccccc3nc2n1CC1CCCO1 (stereo not given),104%
5,CC(C)(C)c1cc(Cl)c(O)c(CNCCO)c1,104%
6,CCN(CC)CCN1C(=O)c2c(c(C)c3c(oc4ccc(O)cc43)c2C)C1=O,38.3%
7,Fc1cccc(-c2ccc3c(c2)C2(CCNCC2)CN3)c1,109%
8,C=CC(=O)Nc1ccc(Oc2nccc(Nc3nnc(-c4ccc(C)cc4)s3)n2)cc1,57.5%
9,NC1(CO)COC(c2ccccc2)OC1 (stereo not given),118%
10,CCNc1ccc(-c2nc3ccccc3n3cccc23)cc1,77.9%
11,CC[N+]1(CC)CC[N+]2(CCCC(C)CC2)CC1 (stereo not given),106%
12,N=C(N)c1ccc(-c2ccc(-c3ccccc3)s2)cc1,81.1%
13,O=C(CSc1nc(-c2ccccc2)cc(=O)[nH]1)Nc1nc(-c2ccccc2)cs1,117%
14,Cc1nnc(-c2ccc3c(c2)nc(/C=C/c2ccccc2)n3C2CCCCC2)o1,73.7%
15,O=S(=O)(NCCNc1nccc(-c2c(-c3ccc(F)c(O)c3)nc3sccn23)n1)c1ccc(F)cc1,15.5%
16,CCN(CC)CCCN1C(=O)c2c(c(C)c3c(oc4ccc(O)cc43)c2C)C1=O,86.6%
17,CCCCCCCCCCCCCCCCCC1=NC(C)(C)CN1CC(C)O (stereo not given),36.6%
18,C#CC#CC#CC#CC#CC#CC#CC#CCC1OC[C@H](COC(=O)O[C@@H](C(=O)O[C@H]2C[C@@]3(O)[C@@H](OC(=O)c4ccccc4)[C@@H]4[C@]5(OC(C)=O)CO[C@@H]5C[C@H](O)[C@@]4(C)C(=O)[C@H](OC(C)=O)C(=C2C)C3(C)C)[C@@H](NC(=O)c2ccccc2)c2ccccc2)O1 (stereo not given in full),1.84% (active)
19,Cc1ccc(Cl)cc1NC(=O)c1sc2nc3c(cc2c1N)C(=O)CCC3,62.9%
20,CC(=O)Oc1ccc(OC(C)=O)c2ccccc12,105%

row,Structure (SMILES),growth
1,O=C(NNC(=O)c1nc2cc(F)ccc2n2cccc12)c1cnccn1,23.4%
2,C[C@H](C(=O)N(CCc1ccc(Cl)c(Cl)c1)Cc1cncs1)[C@@H]1CC[C@H](C[C@H](C)n2cc(CN3CCC(c4ccc(Cl)cc4)CC3)nn2)O1,99.1%
3,O=C(CC(=O)Nc1cccc(C(=O)O)c1)Nc1cccc(C(=O)O)c1,96.6%
4,C=C1CC[C@@H]2C(C)(C)[C@@H](O)CC[C@@]2(C)[C@@H]1COc1ccc2ccc(=O)oc2c1,80.4%
5,CCS/C(Nc1ccccc1)=C(\C#N)C(=O)Nc1ccc(OC)cc1,15.2%
6,Nc1nc(NC(=O)Nc2ccc(C(=O)O)cc2)nn1-c1ccc(S(N)(=O)=O)cc1,95.4%
7,N#Cc1c(-c2ccccc2)nc(SCc2nnc(-c3ccc(Cl)cc3)o2)[nH]c1=O,92.1%
8,CCN(CC)c1ccc(/C=N/NC(=O)Cc2ccc(Nc3ccnc(C(F)(F)F)c3)cc2)c(O)c1,-18.3% (active)
9,CC[C@]12C=CCN3CC[C@@]4(c5ccc(OC)cc5N(C)[C@H]4[C@@](O)(C(=O)OC)[C@@H]1OC(=O)CCC[P+](c1ccccc1)(c1ccccc1)c1ccccc1)[C@@H]32,17.7%
10,Oc1c(CN2CCC(N3CCCCC3)CC2)cc(Cc2cc(CN3CCC(N4CCCCC4)CC3)c(O)c3ncccc23)c2cccnc12,-26% (active)
11,Nc1c(C(=O)Nc2cccc(Cl)c2)sc2nc3c(cc12)CCCC3,78.6%
12,C=C(c1ccc(OC)c(/C=C/C(=O)c2ccc3c(c2)OCO3)c1)c1cc(OC)c(OC)c(OC)c1,11.3%
13,CCCCCN(CCCCC)CC(O)c1cc(C)c2ccc3cc(C(C)C)ccc3c2c1 (stereo not given),20.3%
14,O=C1/C=C/[C@@H](O)[C@@H]2C[C@@H](O)C[C@H]2/C=C/CCC[C@H](CCO)O1,12.3%
15,CC(=O)/C(=C/c1ccc([N+](=O)[O-])cc1)C(=O)c1ccccc1,79.8%
16,CC1(C)CC[C@]23CC[C@]4(C)[C@H](CC[C@@H]5[C@@]6(C)C/C(=C/c7ccncc7)C(=O)C(C)(C)[C@@H]6CC[C@]54C)[C@H]2[C@H]1OC3,96.6%
17,CCCCCCCC/C=C\CCCCCCCCOc1ccc(CC(=O)NCC[N+]2(C)CCOCC2)cc1,81.4%
18,O=C(NNc1cnccn1)c1nc2cc(F)ccc2n2cccc12,5.33% (active)
19,O=C(C1=Cc2cc3ccccc3n2Cc2cnnn21)c1ccc(O)cc1,24.9%
